According to ChEMBL document CHEMBL3988442, “University of Dundee, Small-Polar-MMV Screening Library” (2021):

These compounds were tested against AMP-activated protein kinase, AMPK (Homo sapiens) (UniProt P54646+O43741+P54619+Q9UGJ0+Q9Y478+Q13131+Q9UGI9) (assay: AMP-dependent Kinase enzyme assay. An in vitro enzyme assay that detects ADP turnover that is directly proportional to AMPK activity. This uses naive AMPK that is activated during the assay with MK-8722). Settings: 30 µM.
Type: functional
Design: scale not given: direction of the effect not stated beside the values

Which Percent Effect does the source give for Cc1cc(CN(CC(N)=O)CC(C)C)no1 here?
The Percent Effect was -8.69%.

Which Percent Effect does the source give for CCc1nc2n(n1)CC(NCc1nc3ccccc3nc1C)CC2 (stereo not given) here?
Its Percent Effect is -2.35%.

With CCc1csc(NC(=O)Nc2c(C)n[nH]c2C)n1 as the compound, how does the Percent Effect read?
The Percent Effect was -1.09%.

Which Percent Effect does the source give for CCN(Cc1ccoc1)C(=O)Nc1ccccc1CN1CCOCC1 here?
The Percent Effect was 4.22%.

How did the Percent Effect turn out when CN(Cc1ccc(F)cc1F)Cc1cc2c(cc1Br)OCCO2 was run?
Its Percent Effect is -3.85%.

How did the Percent Effect turn out when Cc1ccc(S(=O)(=O)Cc2nnc(C)n2C)cc1 was run?
The Percent Effect was 6.55%.

With COC1CCN(c2ccc(F)cc2CN(C)C(C)C(N)=O)CC1 (stereo not given) as the compound, how does the Percent Effect read?
Its Percent Effect is 8.56%.

How did the Percent Effect turn out when Cc1cc(C(=O)N2CC[C@@]3(O)CCN(S(C)(=O)=O)C[C@H]3C2)c(C)n1C was run?
The Percent Effect was 3.49%.

With CN(CCCc1cnn(C)c1)Cc1cc2n(n1)CCNC2 as the compound, how does the Percent Effect read?
The Percent Effect was -4.86%.

With c1ccc(Cc2noc(-c3ccc(NCC4CCCCO4)nc3)n2)cc1 (stereo not given) as the compound, how does the Percent Effect read?
Its Percent Effect is 3.99%.

For CCNC(=O)CN1CCc2c(Br)ccc(F)c2C1, which Percent Effect is on record?
Its Percent Effect is -1.06%.

Which Percent Effect does the source give for O=C(COCc1ccccc1)NCc1ccc(O)c(F)c1 here?
Its Percent Effect is 8.21%.

How did the Percent Effect turn out when O=C(CN1CC(c2ccccc2)CC1=O)N1CCN(c2nccs2)CC1 (stereo not given) was run?
The Percent Effect was 15.4%.

CC1CN(c2ccccc2Cl)C(=O)CN1C(=O)c1c[nH]c(=O)c(Cl)c1 (stereo not given) was tested. Which Percent Effect did it give?
The Percent Effect was 5.06%.

Cc1nc2c(c(N[C@@H](CO)C(N)=O)n1)Cc1ccccc1OC2 was tested. Which Percent Effect did it give?
The Percent Effect was -0.406%.

For COc1ccccc1C(=O)NCCC(=O)Nc1c(C)nn(C)c1C, which Percent Effect is on record?
The Percent Effect was 9.26%.

With CCC(C(=O)NC1(CN2CCOCC2)CCCC1)n1cccn1 (stereo not given) as the compound, how does the Percent Effect read?
The Percent Effect was 5.49%.

With Cc1ccnc2c1NC(=O)CN2C(=O)CCc1cccs1 as the compound, how does the Percent Effect read?
Its Percent Effect is -0.535%.

With O=C(NCCS(=O)(=O)N1CCN(c2ncccn2)CC1)C1CCCC1 as the compound, how does the Percent Effect read?
The Percent Effect was -1.53%.

Which Percent Effect does the source give for COc1ccc(S(=O)(=O)Nc2cccnc2-n2cncn2)c(C)c1 here?
The Percent Effect was -5.19%.

For COCCCN1CCN(C(=O)C(c2cccc(F)c2)N(C)C)CC1 (stereo not given), which Percent Effect is on record?
The Percent Effect was -3.6%.

Which Percent Effect does the source give for Cc1c(C(=O)NCC(C)(C)S(C)(=O)=O)cccc1-c1ccccn1 here?
The Percent Effect was 11.1%.

For CN(C1CCCCC1)S(=O)(=O)NCC1Cc2ccccc2O1 (stereo not given), which Percent Effect is on record?
Its Percent Effect is -9.03%.

How did the Percent Effect turn out when CC(Cn1cncc1-c1cnn(Cc2ccccc2)c1)N1CCCCC1 (stereo not given) was run?
Its Percent Effect is 7.07%.

How did the Percent Effect turn out when CN(C(=O)c1cccc(C#N)c1)c1nnc(C2CCOC2)s1 (stereo not given) was run?
Its Percent Effect is 5.31%.

CC(C)(C)c1noc(CCCC(=O)N2CCNC(=O)CC2)n1 was tested. Which Percent Effect did it give?
The Percent Effect was -2.76%.

COCCCN1CC2(CCN(C(=O)c3ncc(F)cc3F)CC2)CC1=O was tested. Which Percent Effect did it give?
Its Percent Effect is -0.49%.

With CC(CNC(=O)CCCn1cncn1)N1CCc2ccccc2C1 (stereo not given) as the compound, how does the Percent Effect read?
Its Percent Effect is 14.6%.

How did the Percent Effect turn out when CC(NC(=O)NC1CCN(Cc2ccncc2)CC1)c1ccc(F)cc1 (stereo not given) was run?
The Percent Effect was 7.79%.

CC(NC(=O)C1CC1)C(=O)N(C)Cc1ccsc1 (stereo not given) was tested. Which Percent Effect did it give?
The Percent Effect was -1.9%.

With CN(C)c1cc(N(C)Cc2cc(C(C)(C)C)n[nH]2)ncn1 as the compound, how does the Percent Effect read?
The Percent Effect was -16.4%.

How did the Percent Effect turn out when COc1ccccc1OC1CCN(C(=O)c2cnc(C)s2)CC1 was run?
The Percent Effect was 3.19%.

CCCc1nc(C)cc(N2Cc3cnn(CCO)c3C2)n1 was tested. Which Percent Effect did it give?
Its Percent Effect is 5.18%.

CC(C)c1nccc(CN(C)Cc2cnn(-c3ccccc3)c2)n1 was tested. Which Percent Effect did it give?
The Percent Effect was -5.06%.

With O=C(Cc1c(F)cccc1Cl)Nc1cc(N2CCCC2)ncn1 as the compound, how does the Percent Effect read?
The Percent Effect was 4.4%.

How did the Percent Effect turn out when O=C(CCC(=O)N1CCNC(=O)C1c1cccc(F)c1)NC1CCCC1 (stereo not given) was run?
The Percent Effect was -9.49%.

How did the Percent Effect turn out when O=C1CN(C(=O)c2cc3c(F)cc(Br)cc3[nH]2)CCN1 was run?
Its Percent Effect is 8.46%.

Which Percent Effect does the source give for COc1cc(COCC2CCN(Cc3ccccn3)CC2)cc(OC)c1 here?
Its Percent Effect is -0.77%.

How did the Percent Effect turn out when COC(=O)C1CCN(C(=O)Cn2ccc(-c3ccccc3)n2)CC1 was run?
Its Percent Effect is -5.77%.

For Cc1ccc(CN(C(=O)NC2CCS(=O)(=O)C2)C2CC2)o1 (stereo not given), which Percent Effect is on record?
The Percent Effect was 1.3%.
